Data reported in PubChem BioAssay (NCI).
This is part of a sample that, as a whole, favours compounds with a hit. Of some 79,000 tested, about 15% had one in any assay. Calls of active or inactive are those of the source. Rule as the data show it: active = growth inhibition above about 70%; inactive = the rest.

Legend:
[1] = NCI Yeast Anticancer Drug Screen. Data for the rad52 strain (AID 147);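 also: 0% = growth of vehicle-treated control cultures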; settings: S. cerevisiae rad52 mutant growth inhibition, stronger effect = higher value
How it was run: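 Yeast strain carrying a DNA damage repair alteration was exposed to test compounds. Growth inhibition was measured relative to vehicle-treated controls.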

[2] = NCI Yeast Anticancer Drug Screen. Data for the wt1 strain (AID 149);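 also: 0% = growth of vehicle-treated wt1 cultures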; settings: S. cerevisiae wt1 strain (SPY 50644) growth inhibition, stronger effect = higher value
How it was run: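 Growth inhibition read against vehicle controls after compound exposure of the wt1 yeast strain.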

[3] = NCI Yeast Anticancer Drug Screen. Data for the rad50EPP+ strain (AID 151);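 also: 0% = growth of vehicle-treated control cultures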; settings: S. cerevisiae rad50 mutant strain, stronger effect = higher value
How it was run: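 Yeast strain carrying rad50 alteration (rad50EPP+) exposed to compounds; growth inhibition measured relative to vehicle-treated controls.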

[4] = NCI Yeast Anticancer Drug Screen. Data for the rad50 strain (AID 155);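 also: 0% = growth of vehicle-only cultures of the same strain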; settings: S. cerevisiae rad50 strain growth inhibition, stronger effect = higher value
How it was run: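 Readout: growth inhibition relative to vehicle-treated cultures. Compound exposure was carried out in a genetically defined yeast strain deficient in DNA damage repair.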

[5] = NCI Yeast Anticancer Drug Screen. Data for the mec2-1 strain (AID 157); settings: S. cerevisiae mec2-1 strain, stronger effect = higher value
How it was run: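 mec2-1 yeast strain, carrying an alteration in DNA damage repair or cell cycle control, was exposed to compounds; growth inhibition was measured relative to vehicle-treated controls.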

[6] = NCI Yeast Anticancer Drug Screen. Data for the rad14 strain (AID 159);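 also: 0% = growth of vehicle-treated control cultures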; settings: S. cerevisiae rad14 strain growth inhibition, stronger effect = higher value
How it was run: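 Growth inhibition vs vehicle controls; genetically altered yeast strain (DNA damage repair defect) treated with test compounds.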

[7] = NCI Yeast Anticancer Drug Screen. Data for the sgs1 mgt1 strain (AID 161);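 also: 0% = growth of cultures given vehicle only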; settings: S. cerevisiae sgs1 mgt1 strain, stronger effect = higher value
How it was run: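 Yeast cells carrying a defined DNA-repair defect were exposed to test compounds. Growth inhibition was measured relative to vehicle-treated controls.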

[8] = NCI Yeast Anticancer Drug Screen. Data for the CLN2oe strain (AID 163);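 also: 0% = growth of vehicle-only control cultures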; settings: S. cerevisiae CLN2oe strain, stronger effect = higher value
How it was run: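 Yeast cells carrying a defined cell-cycle control alteration were exposed to test compounds. Growth inhibition was scored against vehicle-treated control cultures.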

[9] = NCI Yeast Anticancer Drug Screen. Data for the cln2 rad14 strain (AID 165);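 also: 0% = growth equal to vehicle treated cultures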; settings: S. cerevisiae cln2 rad14 strain, stronger effect = higher value
How it was run: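 Yeast carrying cln2 and rad14 alterations (cell cycle control and DNA damage repair) were exposed to compounds. Growth inhibition was measured against vehicle-treated controls.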

[10] = NCI Yeast Anticancer Drug Screen. Data for the bub3 strain (AID 167); settings: S. cerevisiae bub3 mutant strain, stronger effect = higher value
How it was run: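 Readout: yeast growth inhibition, expressed relative to vehicle-only wells. The test organism is a mutant strain from a panel with lesions in DNA repair or checkpoint genes.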

[11] = NCI Yeast Anticancer Drug Screen. Data for the wt2 strain (AID 169);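 also: 0% = growth of vehicle-treated yeast cultures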; settings: S. cerevisiae wt2 strain growth inhibition, stronger effect = higher value
How it was run: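 Yeast cells were exposed to test compounds, and growth inhibition was measured relative to vehicle-treated controls.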

[12] = NCI Yeast Anticancer Drug Screen. Data for the mlh1 strain (AID 171);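 also: 0% = growth of vehicle-treated control cultures of the same strain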; settings: S. cerevisiae mlh1 strain growth inhibition, stronger effect = higher value
How it was run: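 Yeast carrying a defined genetic alteration in DNA damage repair or cell cycle control were exposed to test compounds. Growth inhibition was measured relative to vehicle-treated controls.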

[13] = NCI Yeast Anticancer Drug Screen. Data for the sgs1 strain (AID 173);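 also: 0% = growth of vehicle-only control cultures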; settings: S. cerevisiae sgs1 mutant, stronger effect = higher value
How it was run: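 Yeast mutant strains carrying defined defects in DNA damage repair or cell cycle control were exposed to test compounds. Growth inhibition was scored against vehicle-treated controls.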

[14] = NCI Yeast Anticancer Drug Screen. Data for the mlh1 rad18 strain (AID 175); settings: S. cerevisiae mlh1 rad18 strain growth inhibition, stronger effect = higher value
How it was run: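 Growth inhibition of the yeast strain was measured after compound exposure and expressed relative to vehicle-treated controls. The strain carries defined defects in DNA damage repair.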

[15] = NCI Yeast Anticancer Drug Screen. Data for the rad18 strain (AID 177); settings: S. cerevisiae rad18 mutant growth inhibition, stronger effect = higher value
How it was run: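 Yeast carrying a defined DNA damage repair alteration were exposed to compounds. Growth inhibition was expressed relative to vehicle-treated controls.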

[16] = at 5.0 µM (retest, dose inferred, filed as 0.5)
[17] = at 50.0 µM (retest, dose inferred, filed as 5.0)

Measured: growth inhibition

CCOC(=O)[C@]1(Br)CC[C@@]1(Br)C(=O)OCC
active: [1]; at 33.0 µM 95% | [1]; at 100.0 µM 97% | [2]; at 33.0 µM 98% | [2]; at 100.0 µM 99% | [3]; at 33.0 µM 75% | [3]; at 100.0 µM 94% | [4]; at 33.0 µM 94% | [4]; at 50.0 µM 89% | [4]; at 100.0 µM 98% | [5]; at 33.0 µM 97% | [5]; [17] 80% | [5]; at 50.0 µM 93.1% | [5]; at 100.0 µM 99% | [6]; at 33.0 µM 94% | [6]; at 100.0 µM 99% | [7]; at 50.0 µM 91.8% | [8]; at 33.0 µM 91% | [8]; at 100.0 µM 99% | [9]; at 50.0 µM 87.3% | [10]; at 33.0 µM 81% | [10]; at 50.0 µM 91.4% | [10]; at 100.0 µM 96% | [11]; at 33.0 µM 98% | [11]; at 100.0 µM 100% | [12]; at 33.0 µM 97% | [12]; at 100.0 µM 99% | [13]; at 33.0 µM 96% | [13]; at 100.0 µM 99% | [14]; [17] 93% | [14]; at 50.0 µM 91% | [15]; at 33.0 µM 93% | [15]; at 100.0 µM 99%
inactive: [1]; at 1.2 µM -78% | [1]; at 3.7 µM -24% | [1]; at 11.0 µM 31% | [2]; at 1.2 µM -44% | [2]; at 3.7 µM -33% | [2]; at 11.0 µM -3% | [3]; at 1.2 µM -13% | [3]; at 3.7 µM -6% | [3]; at 11.0 µM 29% | [4]; at 1.2 µM -8% | [4]; at 3.7 µM 7% | [4]; [16] 26% | [4]; at 11.0 µM 23% | [4]; [17] 67% | [5]; at 1.2 µM -38% | [5]; at 3.7 µM -25% | [5]; [16] 29% | [5]; at 11.0 µM 27% | [6]; at 1.2 µM -53% | [6]; at 3.7 µM -31% | [6]; at 11.0 µM 14% | [7]; [16] -7% | [7]; [17] -36% | [8]; at 1.2 µM -3% | [8]; at 3.7 µM 15% | [8]; at 11.0 µM 15% | [9]; [16] -7% | [9]; [17] -76% | [10]; at 1.2 µM -38% | [10]; at 3.7 µM -44% | [10]; [16] 2% | [10]; at 11.0 µM -19% | [10]; [17] -38% | [11]; at 1.2 µM -67% | [11]; at 3.7 µM -48% | [11]; at 11.0 µM 6% | [12]; at 1.2 µM -37% | [12]; at 3.7 µM -29% | [12]; at 11.0 µM 35% | [13]; at 1.2 µM -27% | [13]; at 3.7 µM -22% | [13]; at 11.0 µM 43% | [14]; [16] 57% | [15]; at 1.2 µM -58% | [15]; at 3.7 µM -43% | [15]; at 11.0 µM 8%
